Source: PMC4552634, “A New Set of Chemical Starting Points with Plasmodium falciparum Transmission-Blocking Potential for Antimalarial Drug Discovery” (PLoS ONE, 2015)
About 3,200 (25%) of roughly 13,000 compounds showed an effect of 50% or more. The list shows a part of the results.

These compounds were tested on P. falciparum stage V gametocytes. Conditions: 48 h, 5 µM; inhibitor.
Parameters: BacTiter-Glo ATP luminescence viability of purified stage V gametocytes in 384-well plates, per cent inhibition versus DMSO

Row | SMILES | % Inhibition
1 | COc1cccc(C2CCN(CCN3CCC(CNC(=O)c4ccc(-c5ccc(C(F)(F)F)cc5)cc4)CC3)CC2)c1 [TCMDC-138830] | 71.94%
2 | CS(=O)(=O)c1cccc(-c2cnc3[nH]cc(-c4ccc(C(=O)O)cc4)c3c2)c1 [TCMDC-136271] | 0.4612%
3 | C[C@H](Nc1nc(C(Oc2ccccc2)c2ccccc2)nc2[nH]ncc12)c1ccccc1 (some centres unmarked) [TCMDC-136553] | 53.92%
4 | c1ccc(Oc2ccc(Nc3nc(NCCc4cnc[nH]4)nc(NC4CCCC4)n3)cc2)cc1 [TCMDC-139745] | 20.05%
5 | O=S(=O)(NCCN1CCCC1)c1ccc(-c2ccc(CNCc3ccccc3)cc2)s1 [TCMDC-132233] | 71.01%
6 | O=C(CC(=O)C(F)(F)F)c1ccccc1[N+](=O)[O-] [TCMDC-125884] | 22.33%
7 | Clc1cccc(-c2nc(Nc3ccnc(-c4ccc(CN5CCOCC5)cc4)c3)c3ccccc3n2)c1 [TCMDC-138870] | -2.785%
8 | NC(N)=NN=Cc1ccc2c(ccc3ccccc32)c1 [TCMDC-137912] | 86.91%
9 | O=C1Nc2cccc3c2C1(CCCCCN1CCC(c2c[nH]c4ccncc24)CC1)CCC3 (centres unmarked) [TCMDC-140504] | 73.67%
10 | FC(F)(F)CNc1nc(Nc2ccc3ncccc3c2)nc2[nH]ccc12 [TCMDC-132120] | 26.12%
11 | COc1cc2c(cc1NS(=O)(=O)c1ccc(OCc3ccc(Br)cc3)cc1)CCN(C1CCC1)CC2 [TCMDC-136020] | 14.15%
12 | O=[N+]([O-])c1cccc(CNC2CCN(Cc3ccc(-c4ccccc4)cc3)CC2)c1 [TCMDC-141203] | 57.53%
13 | O=S(=O)(NCCN1CCCC1)c1cccc(-c2cccc(CNCCc3cccs3)c2)c1 [TCMDC-132378] | 78.26%
14 | O=C(Nc1cccc(CN2CCN(Cc3ccc(O)cc3)CC2)c1)c1cccc(C(F)(F)F)c1 [TCMDC-141885] | -19.52%
15 | CCOC(=O)c1c(C)noc1Nc1ccc(OC)cc1 [TCMDC-131521] | -6.953%
16 | O=C(NC1CCC1)C1CCN(C(c2ccccc2)c2cc(F)cc(F)c2)CC1 (centres unmarked) [TCMDC-135514] | -3.594%
17 | COc1ccc2nccc(NC(=O)N3CCC(NCc4cc5ccccc5[nH]4)CC3)c2n1 [TCMDC-140671] | -10.57%
18 | OC(CNCCCc1ccccc1)c1cc(OCc2ccccc2)cc(OCc2ccccc2)c1 (centres unmarked) [TCMDC-132033] | 38.73%
19 | O=C(/C=C/c1ccc(Cl)c(Cl)c1)NCCCCCN1CCC(NC(=O)c2ccc(F)cc2F)CC1 [TCMDC-135842] | -11.69%
20 | Cc1ccnc2nc(C(=O)Nc3cc(Cl)ccc3N3CCOCC3)nn12 [TCMDC-124435] | 7.323%
21 | CCN1CCN(c2cc(C)c3cc(NC(=O)c4ccc(OC)c(OC)c4)ccc3n2)CC1 [TCMDC-123598] | 74.46%
22 | Cc1ccccc1C1CCN(C2CCC(NC(=O)c3cncc(-c4ccccc4)c3)CC2)CC1 (stereo not drawn) [TCMDC-134111] | -71.64%
23 | Cc1[nH]c(C)c(-c2ccc(Oc3cccc(Cl)c3)cc2)c(=O)c1Cl [TCMDC-137395] | 75.57%
24 | CC(C)(NCc1ncc[nH]1)c1nc(-c2ccc(Cl)c(O)c2)c(-c2ccncc2)[nH]1 [TCMDC-140686] | -7.541%
25 | CC(CCNc1c2ccccc2nc2ccccc12)N1CCN(C)CC1 (stereo not drawn) [TCMDC-138011] | 98.03%

Row | SMILES | % Inhibition
26 | Fc1ccc(-c2cncc(-c3ccc(F)cc3)n2)cc1 [TCMDC-137988] | -9.929%
27 | Cc1cc(CNC(=O)c2ccc(-c3ccc(-c4nc5cc(C(F)(F)F)ccc5[nH]4)s3)cc2)on1 [TCMDC-132481] | -11.54%
28 | Cc1cc(C)nc(-n2[nH]c(C)c(Cc3ccc(C(C)(C)C)cc3)c2=O)n1 [TCMDC-125382] | 16.36%
29 | OC1CCC(Nc2ccc3ncc(-c4ccc5ccccc5c4)n3n2)CC1 (stereo not drawn) [TCMDC-136691] | 25.44%
30 | Oc1c(Br)cc2oc3c(c2c1CNCc1ccccc1)CCCC3 [TCMDC-124248] | 19.71%
31 | Nc1c(-c2ccc(C(=O)NCCNCc3ccccc3)cc2)cnn1-c1ccc(C(F)(F)F)cc1 [TCMDC-136660] | 12.46%
32 | Oc1ccc(CCNc2nc(N/N=C/c3ccc(Cl)cc3)nc(N3CCNCC3)n2)cc1 [TCMDC-138543] | -10.01%
33 | CC(C)C[C@H](Nc1ccnc(NCC2CCCCC2)n1)C(=O)Nc1ccccc1 [TCMDC-134714] | -42.51%
34 | Nc1nc2c(ncn2OC[C@H](CO)OCP(=O)(O)O)c(=O)[nH]1 [TCMDC-131639] | 4.722%
35 | CC(C)[C@H](NC(=O)c1ccc(O)c(-c2ccc(Cl)c(Cl)c2)c1)C(=O)NCCN(C)C [TCMDC-140863] | 10.43%
36 | CCn1cnc2c(N3CCCC3=O)cc(C(=O)N[C@@H](Cc3ccccc3)[C@H](O)CNC3CCCCC3)cc21 [TCMDC-135231] | -30.5%
37 | NCC(=O)Nc1cccc(Nc2nccc(-c3c(-c4cccc(NC(=O)c5ccccc5)c4)nn4ccccc34)n2)c1 [TCMDC-135671] | -11.23%
38 | Cc1ccc2[nH]cc(/C=C/C(=O)NC3CCC(CCN4CCc5ccc(C#N)cc5CC4)CC3)c2c1 (centres unmarked) [TCMDC-139682] | 84.8%
39 | Cc1nn(CC(C)C)c2sc(C(=O)Nc3nc(-c4ccccn4)cs3)cc12 [TCMDC-125461] | 62.82%
40 | CCC(C)Oc1ccc2nc(N)nc(N)c2c1Cl (stereo not drawn) [TCMDC-137760] | 3.28%
41 | CC(C(=O)Nc1ccc(Br)cc1Br)N1CCN(C(=O)c2ccco2)CC1 (stereo not drawn) [TCMDC-124879] | -7.948%
42 | Cc1cc(N[C@@H](Cc2ccccc2)C(=O)NCc2cccc(F)c2)nc(NCc2ccccc2C)n1 [TCMDC-134903] | -28.89%
43 | COc1ccc2oc(=O)c(C#N)c(O)c2c1 [TCMDC-131398] | -8.165%
44 | COc1ccccc1Nc1nc(C)cc(NCc2ccc(-n3ccnc3)cc2)n1 [TCMDC-133452] | 11.88%
45 | COc1cccc(-c2nc(Nc3ccncc3)c3ncn(C)c3n2)c1 [TCMDC-141275] | 49.52%
46 | CC(C)(C)C(=O)Nc1c(-c2cc(=O)oc3cc4c(cc23)CCC4)oc2ccccc12 [TCMDC-125081] | 76.3%
47 | O=C(/C=C/c1ccc(-c2nc3ccc(Cl)cc3[nH]2)cc1)NC1CCN(Cc2ccccc2)CC1 [TCMDC-140443] | 63%
48 | COc1cc(NCC2(CNCc3cn(Cc4ccccc4)c4ccccc34)CCCCC2)nc2ccccc12.Cl [TCMDC-140539] | 107.8%
49 | CN(Cc1cc(C(F)(F)F)cc(C(F)(F)F)c1)C(=O)C1CNCC1c1ccc(F)cc1 (stereo not drawn) [TCMDC-137553] | 10.31%
50 | Cc1ncsc1CCN1C(=O)CC2(C1=O)C(=O)N(Cc1ccccc1)c1ccc(Cl)cc12 (centres unmarked) [TCMDC-136701] | 2.069%
